Experimental data published in PubChem BioAssay (NCI).
The panel holds about 79,000 compounds, 15% with a hit somewhere; the sample as a whole holds those more often. No stated cut-off is given here; in the data, active means growth inhibition above about 70%; inactive means the rest. Where a SMILES comes first, the peptide text is derived from it.

What was measured:
[1] = NCI Yeast Anticancer Drug Screen. Data for the rad50 strain (AID 155);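 further: 0% = growth of vehicle-only cultures of the same strain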; conditions: S. cerevisiae rad50 strain growth inhibition; at 50.0 µM; stronger effect = higher value
Method in brief: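 Readout: growth inhibition relative to vehicle-treated cultures. Compound exposure was carried out in a genetically defined yeast strain deficient in DNA damage repair.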

[2] = NCI Yeast Anticancer Drug Screen. Data for the mec2-1 strain (AID 157); conditions: S. cerevisiae mec2-1 strain, at 50.0 µM, stronger effect = higher value
Method in brief: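 Readout is yeast growth inhibition, normalised to vehicle-treated controls, in the mec2-1 strain exposed to compound.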

[3] = NCI Yeast Anticancer Drug Screen. Data for the sgs1 mgt1 strain (AID 161);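 further: 0% = growth of cultures given vehicle only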; conditions: S. cerevisiae sgs1 mgt1 strain, at 50.0 µM, stronger effect = higher value
Method in brief: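 Yeast cells carrying a defined DNA-repair defect were exposed to test compounds. Growth inhibition was measured relative to vehicle-treated controls.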

[4] = NCI Yeast Anticancer Drug Screen. Data for the cln2 rad14 strain (AID 165);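 further: 0% = growth equal to vehicle treated cultures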; conditions: S. cerevisiae cln2 rad14 strain, at 50.0 µM, stronger effect = higher value
Method in brief: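 Relative to vehicle controls, growth inhibition of compound-treated cln2 rad14 yeast was recorded.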

[5] = NCI Yeast Anticancer Drug Screen. Data for the bub3 strain (AID 167); conditions: S. cerevisiae bub3 mutant strain, at 50.0 µM, stronger effect = higher value
Method in brief: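 Readout: yeast growth inhibition, expressed relative to vehicle-only wells. The test organism is a mutant strain from a panel with lesions in DNA repair or checkpoint genes.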

[6] = NCI Yeast Anticancer Drug Screen. Data for the mlh1 rad18 strain (AID 175); conditions: S. cerevisiae mlh1 rad18 strain growth inhibition; at 50.0 µM; stronger effect = higher value
Method in brief: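 Test agents were incubated with a yeast strain of defined genotype (DNA damage repair defect). Inhibition of growth was derived by comparison with vehicle-exposed cultures.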

Measured: growth inhibition

C=CCC(OC(C)=O)c1cccc(OC)c1OC (stereo unspecified)
inactive: [1] 3.7% | [2] 7.2% | [3] -9.45% | [4] -48.7% | [5] -3.25% | [6] -5.3%

O=S1(=O)C(c2ccc(F)cc2)=C(O)c2cc3ccccc3nc21
inactive: [1] 29.2% | [2] 30.9% | [3] 27% | [4] 21.4% | [5] -8.85% | [6] 23.2%

CC(C)(C)C(=CS(=O)/N=C/c1ccccc1)C(C)(C)C (stereo unspecified)
inactive: [1] -27.4% | [2] -33% | [3] -28.6% | [4] -7% | [5] -37% | [6] -9.85%

O=C1OC(=O)C2C1C1c3ccccc3C2(O)c2ccccc21 (stereo unspecified)
inactive: [1] -1.8% | [2] -17.9% | [3] 0.2% | [4] 2.95% | [5] 6.1% | [6] -0.6%

CCOCc1cc(Cc2cc(COCC)c3cccnc3c2O)c(O)c2ncccc12
inactive: [1] 55.7% | [2] 16.7% | [3] 39.6% | [4] 10.2% | [5] 0.45% | [6] 16.2%

CCc1cccc(C)c1NC(=O)CCc1nnc2s/c(=C\c3cccc4ccccc34)c(=O)n12
inactive: [1] 25.6% | [2] 16.5% | [3] 19.8% | [4] 24.5% | [5] 2.1% | [6] 33.2%

O=C(Nc1ccc(Br)cn1)c1sc2ccccc2c1Cl
inactive: [1] 8.2% | [2] -9.7% | [3] 26.6% | [4] 19.4% | [5] 16.4% | [6] 14.2%

CC(C)(Cc1ccccc1)C(=C=C=C=C(c1ccccc1)C(C)(C)Cc1ccccc1)c1ccccc1
inactive: [1] -14.8% | [2] -3.7% | [3] -32.2% | [4] 5.9% | [5] 2.95% | [6] -15.7%

O=C1CCC(=O)N1C(c1ccccc1)(c1ccccc1)N1C(=O)CCC1=O
inactive: [1] -20.9% | [2] 12.2% | [3] -2% | [4] 29.1% | [5] 8.25% | [6] -6.85%

CCNC(=O)NCCN1CCOCC1
inactive: [1] -3.55% | [2] -8% | [3] -3.1% | [4] -75% | [5] 7.05% | [6] -2%

CN(C)c1ccc2c(c1[N+](=O)[O-])Cc1ccccc1-2
inactive: [1] 18.3% | [2] 3.3% | [3] 6.75% | [4] 14.6% | [5] 32.2% | [6] 6.05%

CS1(C)=NC(=O)c2cc([N+](=O)[O-])ccc2N=1
inactive: [1] 12.2% | [2] 19.4% | [3] 10.4% | [4] -25.2% | [5] 11.8% | [6] 12.8%

O=S(=O)(Nc1nc2ccccc2nc1Nc1cccc2ccccc12)c1ccccc1
inactive: [1] -1.3% | [2] -5.05% | [3] 3.8% | [4] -13.5% | [5] -10.9% | [6] -26.4%

COc1cc2c(cc1OC)C(CCN)NCC2 (stereo unspecified)
inactive: [1] -8.75% | [2] 7.2% | [3] -2.55% | [4] 7.3% | [5] -3.95% | [6] -9.25%

Cc1ccc(Cl)c(NC(=O)COc2ccc(Cl)cc2)c1
inactive: [1] -1.2% | [2] 28.3% | [3] 22.3% | [4] -6.6% | [5] 32.7% | [6] 26.4%

O=C1NC2C1C1c3ccccc3C2C12CC2 (stereo unspecified)
inactive: [1] -11.1% | [2] -7.95% | [3] -13.6% | [4] -11.8% | [5] 13.1% | [6] -1.85%

COC(=O)CCC(CCC(=O)O)([N+](=O)[O-])[N+](=O)[O-]
inactive: [1] 2.05% | [2] -5.65% | [3] -6.3% | [4] -36.4% | [5] -12.1% | [6] -11.8%

CC(C)(C)c1ccc2c(c1)C(C)(C)CCC2(C)C
inactive: [1] 12.8% | [2] 0.8% | [3] 3.05% | [4] -52.6% | [5] 8.3% | [6] 19.2%

CCOC(=O)c1sc(SC)nc1NC(=O)c1ccc(OC)cc1
inactive: [1] 24.6% | [2] 21.7% | [3] -31.6% | [4] 17.2% | [5] 2.1% | [6] 19.1%

COc1cc2ccc3c[n+](C)ccc3c2cc1OC
inactive: [1] 2.25% | [2] -30.9% | [3] -13.4% | [4] -22.4% | [5] -20.9% | [6] -57.6%

CC1(C)C2CCC1(C)C(NC(N)=O)C2 (stereo unspecified)
inactive: [1] -10% | [2] 6.45% | [3] -8.95% | [4] -6.6% | [5] 2.3% | [6] 10.5%

CCCN(CCC)C(=O)c1c(Cl)c2cccnc2n2c(C)cnc12
inactive: [1] 5.35% | [2] 19.7% | [3] 26.6% | [4] 18.7% | [5] 15.1% | [6] 31.3%

CC(=O)NC(C(=O)N1CCCC1C(=O)O)C(C)C (stereo not drawn) (Ac-Val-Pro-OH; configuration not given here)
inactive: [1] 7.9% | [2] -3.15% | [3] -6.65% | [4] 1.7% | [5] -19.1% | [6] 0.6%

O=[N+]([O-])c1ccc(Sc2c3ccccc3nc3ccccc23)cn1
inactive: [1] 21.1% | [2] 27.4% | [3] -12.5% | [4] 7.65% | [5] -14.8% | [6] -18.4%

CC1NC(C)SC(C)S1 (stereo unspecified)
inactive: [1] -9.15% | [2] -23.6% | [3] 0.15% | [4] -16.1% | [5] -0.7% | [6] 36.8%

C#CC(C)(O)c1ccccc1 (stereo unspecified)
inactive: [1] -1.15% | [2] -22.1% | [3] -7.75% | [4] -21.6% | [5] -1.95% | [6] -11.6%

C=CCn1c(NCCN(CC)CC)nc2ccc(Cl)cc2c1=O
inactive: [1] 47% | [2] 6.5% | [3] 31.8% | [4] 0.85% | [5] 11.8% | [6] 19.4%

O=C(Sc1ccccn1)c1ccccc1
inactive: [1] 4.15% | [2] -14.3% | [3] -18.4% | [4] -8.05% | [5] -21.6% | [6] -37.1%

O=C1CCC23CC(C=CC=C12)n1c(=O)n(-c2ccccc2)c(=O)n13 (stereo unspecified)
inactive: [1] 13.2% | [2] -1.55% | [3] 4.1% | [4] 21.1% | [5] -14.7% | [6] 16.7%

CC(C)(C)[Si](C)(C)OCCCC#CCO
inactive: [1] 12.1% | [2] -5.3% | [3] -3.85% | [4] 14.4% | [5] -13.6% | [6] 24.3%

CSCCC(NC(=O)c1cnc2ccccc2n1)C(=O)O (stereo unspecified)
inactive: [1] -4.55% | [2] 2.6% | [3] 11.2% | [4] 5.55% | [5] 14.7% | [6] -17.1%

O=C(O)c1ccccc1NCn1c(=S)sc2ccccc21
inactive: [1] 63% | [2] 45.8% | [3] 60.6% | [4] 5.5% | [5] 43.8% | [6] 53.9%

O=C(O)CCc1ccc([N+](=O)[O-])cc1Cl
inactive: [1] 5.8% | [2] 4.95% | [3] 7.3% | [4] -24.6% | [5] -17.4% | [6] -0.4%

NC(=O)c1csc(CCCCCCc2nc(C(N)=O)cs2)n1
inactive: [1] -13.8% | [2] -15.5% | [3] -5% | [4] 8.75% | [5] -21.2% | [6] -21.1%

Cc1nc2ccccc2c(Br)c1Br
inactive: [1] 14.5% | [2] 7.35% | [3] 3.55% | [4] 11.2% | [5] -4.05% | [6] 6.5%

N[C@@H](CSSc1ccccc1C(=O)O)C(=O)O
inactive: [1] -32.9% | [2] -7.25% | [3] -14.4% | [4] 1.85% | [5] 0.8% | [6] -10.3%

CC(C)(C)C1=CC(=O)C(C#N)(C(C)(C)C)C1=O (stereo unspecified)
inactive: [1] 11.2% | [2] -5.7% | [3] 7.15% | [4] -36% | [5] 1.6% | [6] 6.55%

CC(C)(C)OC(=O)NC(CCCCNC(=O)OCc1ccccc1)C(=O)NCCNc1ccc(NCCNC(=O)C(CCCCNC(=O)OCc2ccccc2)NC(=O)OC(C)(C)C)c2c1C(=O)c1ccccc1C2=O (stereo unspecified)
inactive: [1] -3.7% | [2] 0.1% | [3] -27.4% | [4] -1.4% | [5] -31.6% | [6] -52.8%

COc1ccc(/C=C\c2cc(OC)c(OC)c(OC)c2)cc1OC(=O)CC(N)C(=O)O (stereo unspecified)
inactive: [1] -19.6% | [2] -10.3% | [3] -8.65% | [4] -6.65% | [5] -1.55% | [6] -5.8%

CCCCN(CCCC)CC(CC)N(CCCC)CCCC (stereo unspecified)
inactive: [1] -8.4% | [2] 1.8% | [3] -5.7% | [4] -38.6% | [5] 10.8% | [6] 7.35%

FC(F)(F)c1cccc(C2SCc3nc4ccccc4n32)c1 (stereo unspecified)
inactive: [1] -16.4% | [2] 6.6% | [3] 7.1% | [4] 0.45% | [5] 23.9% | [6] 21.7%
